About 83,000 compounds went through this panel and 20% of them were active in at least one assay; those are over-represented in the sample as a whole.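 The endpoint reported here, percent growth, reads 100 for growth as untreated, 0 for no net growth and -100 for all cells dead.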 Activity calls are given as the source filed them.

This assay deals with SNB-19 CNS. Description: NCI-60 one-dose screen, 48 h (100 = growth as untreated, 0 = no growth, -100 = all killed). To be noted: 10 µM unless noted. The protocol:
Growth inhibition of the SNB-19 human tumor cell line is measured as a screen for anti-cancer activity. Cells are grown in 96 well plates and exposed to the test compound for 48 hours. Compounds are tested at a single concentration, which is 10^-5 M for most compounds. The reported endpoint is percent growth (GI% or GIPRCNT), where numbers from 0 - 100% represent growth inhibition, and numbers from -100% - 0 represent cell death. For example, a value of 40 represents 60% growth inhibition. A value of 0 means no net growth occurred over the course of the experiment. A value of -40 indicates 40% of cells at the beginning of the experiment died by the end of the experiment. A value of -100 means all cells are dead at the end of the experiment.
NCI-60 Human Tumor Cell Lines Screen was performed using the standard one-dose NCI protocol, which is described in more detail at https://dtp.cancer.gov/discovery_development/nci-60/default.htm.
Compounds with GIPRCNT values below 10 were considered active. Activity score was based on GIPRCNT using the following formula: […]
Score is 0 for GIPRCNT values of 100 or above, 50 for GIPRCNT values of 0, and 100 for GIPRCNT values of -100.
Turning to `N#C[Se]CCN1C(=O)C2C(C1=O)[C@H]1C=C[C@@H]2S1` (stereo not given in full), the growth was -19.1% (active).

With `O=S(=O)(c1ccc(Cl)cc1)C(Cl)(Cl)Cl`, the growth was 82.9% (inactive). On to `CCC[CH2][Sn]1([CH2]CCC)[O]C(=O)c2cccc([N+](=O)[O-])c2C(=O)[O]1`, for which the growth was -92.8% (active). For `COc1ccc(C(c2ccc(OC)cc2)C(Cl)(Cl)Cl)cc1` the value was 84% (inactive); for `O=[N+]([O-])c1ccc2cnn(CSP(=S)(c3ccccc3)c3ccccc3)c2c1`, 88.6% (inactive).

`Oc1ccc(O)c2c1C1(Cl)C(Cl)=C(Cl)C2(Cl)C1(Cl)Cl`: the growth is 64.9% (inactive).

As for `ClCCN(CCCl)c1ccc(/C=C\c2ccnc3ccccc23)cc1`, the growth is 88.8% (inactive).

On to `Cc1cccc(N(C)c2cccc3c2C(=O)[Se]C3)c1C`, for which the growth is 58.8% (inactive). Under `O=C(O)C1[O][Sb][O]C1C(=O)O` (stereo not given) stands 110% (inactive); under `[O]=[Sn]([CH]1CCCCC1)[CH]1CCCCC1`, -84.4% (active). Take `CC1(C)CC(=O)CC(C)(C)N1N=O`: the growth is 107% (inactive). In the case of `Cc1cc(NC(=O)/C=C/c2ccc([N+](=O)[O-])cc2)ccc1S(=O)(=O)F`, the growth is 109% (inactive). Regarding `CO[C@@H](c1ccccc1Cl)[C@H](C)OC(N)=O`, the growth was 96.7% (inactive). Under `O=C1c2ccccc2C(=O)N1[N+](=O)[O-]` stands 6.79% (active); under `CC(C)(C)NCC(O)c1ccccc1Cl` (stereo not given), 27.8% (inactive); under `COc1cc(NCCCCCN=C(N)N)c2ncccc2c1`, 37.5% (inactive). Consider `CCC(/C=C(C)/C=C/C(=O)c1c(O)c(-c2ccc(O)cc2)c[nH]c1=O)CO` (stereo not given), for which the growth was 90.6% (inactive). In the case of `COc1ccc(C2=NN(c3ccccc3)C(c3sc(N(CCCl)CCCl)nc3Cl)C2)cc1` (stereo not given), the growth is 93.5% (inactive). Under `CC[C@]12C=CCN3CC[C@@]4(c5ccc(OC)cc5N(C)[C@H]4[C@@](O)(C(=O)OC)[C@@H]1OC(=O)CCCN1CCN(CCCC(=O)O[C@@H]4[C@]5(CC)C=CCN6CC[C@@]7(c8ccc(OC)cc8N(C)[C@H]7[C@@]4(O)C(=O)OC)[C@@H]65)CC1)[C@@H]32` stands -93.9% (active); under `O=S(=O)(Cl)c1ccccc1` (tested in a mixture with another compound), 100% (inactive); under `CCC1([N+](=O)[O-])COP(=O)(NCc2cccnc2)OC1` (stereo not given), 108% (inactive). Turning to `O=C(O)CNC(=O)c1ccccc1`, the growth was 98.6% (inactive). Under `Cc1ccc(C[As+](c2ccccc2)(c2ccccc2)c2ccccc2)cc1` stands 17.2% (inactive); under `N#[N+]c1nc2nc(N)[nH]c(=O)c2[nH]1`, 99.8% (inactive); under `O=CN1N=C(c2ccc3c(c2)OCO3)CC1c1sc(N(CCCl)CCCl)nc1Cl` (stereo not given), 91% (inactive). Under `O=C(N/N=C/c1ccc([N+](=O)[O-])o1)c1cc([N+](=O)[O-])cc([N+](=O)[O-])c1O` stands 100% (inactive); under `CC(C)N=C(NC(C)C)N1CC1`, 115% (inactive). Regarding `CC1=C(SCCC(=O)OCC(=O)NCCC[Te]c2ccccc2)C(=O)c2ccccc2C1=O`, the growth was 9.54% (active).

On to `O=[N+]([O-])c1ccc(/C=C/C=C/c2ccc(S(=O)(=O)F)cc2)c(Cl)c1`, for which the growth was 94.3% (inactive). For `CNC(=O)Oc1cccc(N(C)C)c1` the value was 102% (inactive). `CC1(C)N=C(N)N=C(N)N1c1ccc(CCC(=O)Nc2cccc(S(=O)(=O)F)c2)cc1`: the growth is 51.9% (inactive). For `N#CC1=C(N)Oc2cc3c(cc2C1c1cccs1)OCO3` (stereo not given) the value was 43.2% (inactive). For `CCOc1cc(/C=N\Nc2nnc(C)n2N)c(C)cc1N(CCCl)CCCl` the value was 14.2% (inactive); for `ClCCN(CCCl)c1nc(Cl)c(C2CC(c3ccccc3)=NN2c2ccccc2)s1` (stereo not given), 79.9% (inactive). `C/C(=N/OC(=O)N(C)C)c1ccc(Cl)cc1Cl`: the growth was 103% (inactive). For the compound `CC(=O)[O][Hg][c]1ccccc1`, the growth is -26.6% (active).

Take `CC(=O)Nc1ccc(Cc2ccc(NC(C)=O)cc2)cc1`: the growth is 121% (inactive). Under `CC1(C)N=C(N)N=C(N)N1c1ccc(CCCCc2ccc(S(=O)(=O)F)cc2)cc1` stands 42% (inactive); under `O=c1cc[nH]c(=O)o1`, 108% (inactive). Regarding `O=C1NC(=O)C(CN2C(=O)C3(c4ccccc42)[C@H](Cl)C(=O)N3c2ccccc2)C(=O)N1` (stereo not given in full), the growth was 88.6% (inactive).

Values taken from PubChem BioAssay (NCI).
